Experimental data taken from PubChem BioAssay (NCATS).
Inconclusive results are not listed. Activity calls are given as the source filed them. Unless noted, calls come from the whole dose curve; as a rule, active = well fitted curve in the direction sought with a large enough effect; inconclusive = small, poorly fitted or top-dose-only effect, or another doubt; inactive = no such curve, though single readings can be large; an effect the other way counts as inactive or inconclusive.

What was measured:
[1] = target: Androgen receptor (Homo sapiens) (UniProt P10275); assay: qHTS assay for small molecule agonists of androgen receptor signaling (AID 588515; active = well fitted curve in the direction sought with a large enough effect in the signal ratio, with a control signal flat; the % refers to the signal ratio; note: % is set by controls: 0 for no effect and ±100 for the full control effect); conditions: AR-UAS-bla HEK293, beta-lactamase ratio, agonist 16 h; stronger effect = higher value
Sequence of Androgen receptor (Homo sapiens) (P10275 whole entry, looked up): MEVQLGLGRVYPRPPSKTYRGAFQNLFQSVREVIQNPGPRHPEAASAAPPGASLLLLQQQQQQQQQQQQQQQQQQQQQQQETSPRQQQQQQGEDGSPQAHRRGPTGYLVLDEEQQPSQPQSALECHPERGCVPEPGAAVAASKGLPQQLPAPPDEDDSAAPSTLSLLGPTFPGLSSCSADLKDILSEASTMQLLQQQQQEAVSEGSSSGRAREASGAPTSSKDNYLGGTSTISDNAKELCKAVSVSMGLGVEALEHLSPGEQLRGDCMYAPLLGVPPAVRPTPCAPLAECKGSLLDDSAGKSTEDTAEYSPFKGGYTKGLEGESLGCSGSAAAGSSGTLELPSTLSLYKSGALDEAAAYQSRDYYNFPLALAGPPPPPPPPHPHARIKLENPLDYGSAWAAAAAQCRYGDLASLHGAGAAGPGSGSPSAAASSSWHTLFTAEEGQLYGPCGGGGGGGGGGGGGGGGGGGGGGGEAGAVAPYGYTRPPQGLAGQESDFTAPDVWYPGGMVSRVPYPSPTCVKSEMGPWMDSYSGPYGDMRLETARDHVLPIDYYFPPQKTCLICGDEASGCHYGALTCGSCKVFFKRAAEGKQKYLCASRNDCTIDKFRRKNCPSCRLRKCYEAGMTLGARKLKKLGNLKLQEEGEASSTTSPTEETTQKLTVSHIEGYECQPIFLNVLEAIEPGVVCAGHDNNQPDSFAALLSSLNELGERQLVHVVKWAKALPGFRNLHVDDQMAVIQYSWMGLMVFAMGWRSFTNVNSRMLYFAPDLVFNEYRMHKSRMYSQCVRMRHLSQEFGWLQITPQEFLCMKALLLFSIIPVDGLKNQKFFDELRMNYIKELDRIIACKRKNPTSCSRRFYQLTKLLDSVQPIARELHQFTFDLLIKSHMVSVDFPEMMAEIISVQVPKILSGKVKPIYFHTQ
How it was run: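 Stimulation of an AR-responsive β-lactamase reporter in GripTite HEK293 cells was measured after 16 h compound exposure at 37 °C, via CCF4 fluorescence after 2 h RT. EC50 from Hill fits, normalized to R1881 at 30 nM.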

[2] = target: Glucocorticoid receptor (Homo sapiens) (UniProt P04150); assay: qHTS assay for small molecule agonists of glucocorticoid receptor signaling (AID 588532; active = well fitted curve in the direction sought with a large enough effect in the signal ratio, with a control signal flat; the % refers to the signal ratio;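 note: 100% = dexamethasone at 0.1 µM and 0% = DMSO only wells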); conditions: HeLa MMTV-bla, beta-lactamase ratio, agonist, 18 h; activation: stronger effect = higher value, percent of dexamethasone control, DMSO zero
Sequence of Glucocorticoid receptor (Homo sapiens) (P04150 whole entry, looked up): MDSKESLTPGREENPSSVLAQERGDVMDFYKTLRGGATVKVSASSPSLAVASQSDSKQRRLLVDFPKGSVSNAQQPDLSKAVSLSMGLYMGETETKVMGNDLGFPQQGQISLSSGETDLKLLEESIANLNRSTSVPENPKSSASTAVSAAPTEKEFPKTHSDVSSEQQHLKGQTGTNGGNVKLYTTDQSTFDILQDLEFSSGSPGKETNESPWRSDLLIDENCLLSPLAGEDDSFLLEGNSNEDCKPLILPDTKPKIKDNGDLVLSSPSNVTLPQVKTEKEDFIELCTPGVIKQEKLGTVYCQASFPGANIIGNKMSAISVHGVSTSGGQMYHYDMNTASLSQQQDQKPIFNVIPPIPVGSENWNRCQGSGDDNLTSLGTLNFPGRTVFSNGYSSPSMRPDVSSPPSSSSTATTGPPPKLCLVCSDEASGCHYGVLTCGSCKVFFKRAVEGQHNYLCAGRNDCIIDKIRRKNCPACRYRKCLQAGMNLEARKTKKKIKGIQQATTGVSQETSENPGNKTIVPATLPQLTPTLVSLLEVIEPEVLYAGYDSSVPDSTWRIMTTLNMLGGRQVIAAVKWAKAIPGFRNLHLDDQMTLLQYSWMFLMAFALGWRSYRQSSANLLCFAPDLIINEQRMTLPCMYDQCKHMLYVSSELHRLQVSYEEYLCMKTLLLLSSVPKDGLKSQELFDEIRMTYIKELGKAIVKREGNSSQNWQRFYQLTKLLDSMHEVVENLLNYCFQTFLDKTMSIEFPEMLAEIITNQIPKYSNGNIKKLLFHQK
How it was run: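 Cells were plated and rested 3-5 h at 37 C, compounds were added in titration and incubated 18 h, then CCF4 substrate was loaded for 2 h at RT before reading blue/green fluorescence. EC50 came from Hill-equation fitting.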

[3] = target: Vitamin D3 receptor (Homo sapiens) (UniProt P11473); assay: qHTS assay for small molecule antagonists of vitamin D receptor signaling (AID 588541; calls by dose curve;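 note: receptor activated by calcitriol during compound treatment; series mostly up to about 77 µM; % is set by controls: 0 for no effect and ±100 for the full control effect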)
Sequence of Vitamin D3 receptor (Homo sapiens) (P11473 whole entry, looked up): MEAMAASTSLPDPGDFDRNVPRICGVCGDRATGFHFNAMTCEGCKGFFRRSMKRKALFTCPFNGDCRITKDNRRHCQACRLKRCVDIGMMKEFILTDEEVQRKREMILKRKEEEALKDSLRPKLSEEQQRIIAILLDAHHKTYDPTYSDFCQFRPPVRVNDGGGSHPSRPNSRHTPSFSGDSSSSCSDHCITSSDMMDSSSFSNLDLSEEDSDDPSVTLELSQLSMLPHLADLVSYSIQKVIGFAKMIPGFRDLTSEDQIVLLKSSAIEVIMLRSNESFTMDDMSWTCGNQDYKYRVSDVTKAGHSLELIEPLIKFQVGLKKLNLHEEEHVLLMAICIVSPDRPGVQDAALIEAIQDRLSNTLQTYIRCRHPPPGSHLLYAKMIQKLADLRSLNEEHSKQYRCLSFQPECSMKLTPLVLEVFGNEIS
How it was run: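 VDR-UAS-bla HEK293T cells in 2% charcoal-stripped FBS were stimulated with 1-alpha,25-dihydroxyvitamin D3 (3 nM final) plus compound for 16 h at 37 C. The beta-lactamase CCF4 readout was normalized to 50 nM agonist and DMSO, and Hill fits gave IC50.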

[4] = target: Thyroid hormone receptor beta (Homo sapiens) (UniProt P10828); assay: qHTS assay for small molecule agonists of thyroid hormone receptor beta signaling (AID 588545; calls by dose curve)
Sequence of Thyroid hormone receptor beta (Homo sapiens) (P10828 whole entry, looked up): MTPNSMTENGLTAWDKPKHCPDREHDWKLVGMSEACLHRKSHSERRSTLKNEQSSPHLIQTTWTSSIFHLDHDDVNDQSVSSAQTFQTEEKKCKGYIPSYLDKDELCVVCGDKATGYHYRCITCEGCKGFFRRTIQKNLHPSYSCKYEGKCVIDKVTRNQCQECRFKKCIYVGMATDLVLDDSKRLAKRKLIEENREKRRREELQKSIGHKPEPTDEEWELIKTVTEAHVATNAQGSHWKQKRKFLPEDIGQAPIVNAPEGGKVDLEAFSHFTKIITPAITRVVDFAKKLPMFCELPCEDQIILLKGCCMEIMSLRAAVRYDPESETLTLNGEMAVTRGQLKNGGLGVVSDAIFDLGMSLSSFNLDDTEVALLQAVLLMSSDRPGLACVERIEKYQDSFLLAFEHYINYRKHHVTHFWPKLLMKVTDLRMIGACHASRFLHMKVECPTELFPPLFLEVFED
How it was run: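 Cells (2500/well) were seeded, incubated 4 hrs at 37 C, dosed with a compound series, incubated 18 hrs, loaded with CCF4 dye for 2 hrs at RT, then read for fluorescence. Data were scaled between DMSO (0%) and 10 nM T3 (100%).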

[5] = qHTS assay for small molecule antagonists of retinoid X receptor alpha signaling (AID 588546; active = well fitted inhibition curve with a large enough effect in the signal ratio, with a control signal flat, not every such curve was filed as active; the % refers to the signal ratio;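 note: cells stimulated with 9-cis-retinoic acid as agonist; % is set by controls: 0 for no effect and ±100 for the full control effect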); conditions: HEK293T RXRa-UAS-bla, beta-lactamase ratio, antagonist mode; measured here: W530 green channel, cytotoxicity proxy
How it was run: (§1)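 Beta-lactamase reporter inhibition, read as CCF4 fluorescence ratio (ex 405, em 460/530 nm) after 2 h at RT. HEK293T UAS-bla cells, 2500/well, were stimulated with 9-cis-RA at 500 or 100 nM final alongside test compound for 18 h at 37 C.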

[6] = target: Retinoic acid receptor RXR-alpha (Homo sapiens) (UniProt P19793); assay: as above; conditions: HEK293T RXRa-UAS-bla, beta-lactamase ratio, antagonist mode
Sequence of Retinoic acid receptor RXR-alpha (Homo sapiens) (P19793 whole entry, looked up): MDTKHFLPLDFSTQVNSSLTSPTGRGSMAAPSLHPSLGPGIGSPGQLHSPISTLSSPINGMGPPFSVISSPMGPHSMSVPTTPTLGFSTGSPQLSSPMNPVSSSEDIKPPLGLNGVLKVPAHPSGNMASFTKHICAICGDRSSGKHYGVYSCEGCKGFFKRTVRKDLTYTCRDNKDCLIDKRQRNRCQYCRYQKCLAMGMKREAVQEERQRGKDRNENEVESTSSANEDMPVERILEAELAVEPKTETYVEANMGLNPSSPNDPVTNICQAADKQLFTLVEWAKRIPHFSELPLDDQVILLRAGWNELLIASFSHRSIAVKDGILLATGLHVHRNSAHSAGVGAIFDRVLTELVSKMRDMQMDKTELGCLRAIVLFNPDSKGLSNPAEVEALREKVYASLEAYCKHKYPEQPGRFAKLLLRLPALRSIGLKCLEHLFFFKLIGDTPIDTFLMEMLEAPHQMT
How it was run: as §1

[7] = target: Thyroid hormone receptor beta (Homo sapiens) (UniProt P10828); assay: qHTS assay for small molecule antagonists of thyroid hormone receptor beta signaling (AID 588547; active = well fitted inhibition curve with a large enough effect in the signal ratio, with a control signal flat, not every such curve was filed as active; the % refers to the signal ratio;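 note: cells stimulated with 0.4 nM T3 agonist during compound exposure; series mostly up to about 77 µM; % is set by controls: 0 for no effect and ±100 for the full control effect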); conditions: TR-UAS-bla HEK293, beta-lactamase ratio, antagonist mode, 18 h
How it was run: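 TR-UAS-bla GripTite HEK293 cells in 2% charcoal/dextran FBS medium; compounds 0.59 nM to 92 uM with T3 at 0.4nM final, 18 h at 37 C. Beta-lactamase read by CCF4 fluorescence (460/530 nm); Hill fits gave IC50 and efficacy.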

[8] = qHTS assay for small molecule agonists of the antioxidant response element (ARE) signaling pathway (AID 651741; active = well fitted activation curve with a large enough effect in the signal ratio; the % refers to the signal ratio; note: potency is the fitted concentration of half-maximal effect)
How it was run: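 HepG2 ARE-bla reporter cells, 2,000/well; 5 h settle at 37 C/5% CO2; compound pin transfer (23 nL, DMSO); 16 h at 37 C; LiveBLAzer B/G FRET substrate, 2 h RT; fluorescence intensity read.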

[9] = qHTS assay for small molecule activators of the p53 signaling pathway (AID 651743; active = well fitted activation curve with a large enough effect in the signal ratio, not every such curve was filed as active; the % refers to the signal ratio; note: series mostly up to about 92 µM; % of control where 0% means no effect); conditions: HCT-116 p53RE-bla, beta-lactamase FRET ratio, 16 h; activation: stronger effect = higher value
How it was run: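 Reporter: beta-lactamase driven by p53 response elements, stably integrated in HCT-116 cells. Cells seeded at 4,000/well, 5 h preincubation, compound (DMSO) 16 h at 37 C; B/G FRET substrate 2 h RT; fluorescence intensity read.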

[10] = qHTS assay for environmental chemicals that activate the Aryl hydrocarbon Receptor (AhR) signaling pathway (AID 651777); conditions: 1A2-DRE human hepatoma cells, luciferase, 24 h; activation: stronger effect = higher value; note: nearly all actives have a fitted effect of over 15% in size; note: potency is the fitted concentration of half-maximal effect; for activation: % of control where 0% means no effect
How it was run: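 Luminescence read-out: One-Glo added for 30 min at RT after 24 hr compound treatment (37 C, 5% CO2) of human hepatoma cells expressing a DRE/CYP1A2 promoter–luciferase reporter; increased signal indicates AhR activation.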

[11] = qHTS assay for small molecule agonists of the antioxidant response element (ARE) signaling pathway measured by Nrf2-dependant transcriptional activity (AID 720636; active = well fitted curve in the direction sought with a large enough effect in the repeat runs; an effect the other way counts as inactive or inconclusive;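 note: HepG2 cells with an ARE-driven luciferase reporter; % of control where 0% means no effect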)
How it was run: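 HepG2 ARE-luc reporter line, 1% dialyzed FBS; 6 hr attachment at 37 C, compound pinned in, 16 hr at 37 C/5% CO2; ONE-Glo, 30 min RT, luminescence read.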

[12] = qHTS assay for small molecule agonists of the antioxidant response element (ARE) signaling pathway measured by Nrf2-dependant transcriptional activity - cell viability counter screen (AID 720653; active = well fitted curve in the direction sought with a large enough effect in the repeat runs; an effect the other way counts as inactive or inconclusive; note: % is set by controls: 0 for no effect and ±100 for the full control effect); conditions: ARE-bla HepG2 viability, CellTiter-Glo ATP luminescence, 16 h; max response: stronger effect = lower value
How it was run: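 ARE-bla HepG2 cells treated with compounds for 16 h at 37C; this counter screen measures viability as intracellular ATP by CellTiter-Glo luminescence after 30 min at room temperature.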

[13] = qHTS assay for cell viability of HEK293 cells (AID 743288); conditions: ATP luminescence (CellTiter-Glo), 18 h; max response: stronger effect = lower value; note: % is set by controls: 0 for no effect and ±100 for the full control effect; nearly all actives have a fitted effect of over 50% in size
How it was run: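 Viable-cell counts were inferred from luciferase-based ATP content in HEK293 cells seeded at 2,000/well, pre-incubated ≥5 h, then dosed with DMSO-solubilised compounds for 18 h at 37 C.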

[14] = qHTS assay for cell viability of the p53RE-bla HCT-116 cell line (AID 743292); note: % is set by controls: 0 for no effect and ±100 for the full control effect; nearly all actives have a fitted effect of over 55% in size
How it was run: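 Luminescent ATP quantitation (CellTiter-Glo) served as the viability read-out; reagent was added after 16 h compound exposure at 37 C and read after 30 min at room temperature. Cells: p53RE-bla HCT-116, 4,000 per well.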

[15] = target: Nuclear receptor subfamily 1 group I member 2 (Rattus norvegicus) (UniProt Q9R1A7); assay: qHTS assay for small molecule activators of the rat pregnane X receptor (rPXR) signaling pathway (AID 651751; call rule not given here; note: 0% is about no effect); conditions: rPXR reporter cells, luciferase (One-Glo), 24 h
Sequence of Nuclear receptor subfamily 1 group I member 2 (Rattus norvegicus) (Q9R1A7 whole entry, looked up): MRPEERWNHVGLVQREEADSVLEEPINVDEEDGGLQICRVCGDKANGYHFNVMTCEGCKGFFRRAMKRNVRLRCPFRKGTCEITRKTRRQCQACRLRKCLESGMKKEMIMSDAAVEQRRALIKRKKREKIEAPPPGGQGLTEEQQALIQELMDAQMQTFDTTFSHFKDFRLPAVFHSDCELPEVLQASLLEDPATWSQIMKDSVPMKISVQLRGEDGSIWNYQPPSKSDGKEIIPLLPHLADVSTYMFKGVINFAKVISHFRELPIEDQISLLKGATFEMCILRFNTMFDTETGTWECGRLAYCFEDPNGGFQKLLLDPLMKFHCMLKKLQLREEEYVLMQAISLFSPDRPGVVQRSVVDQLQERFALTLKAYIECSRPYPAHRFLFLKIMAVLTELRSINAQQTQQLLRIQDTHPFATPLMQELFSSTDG

[16] = target: Androgen receptor (Homo sapiens) (UniProt P10275); assay: qHTS assay for small molecule antagonists of androgen receptor signaling (AID 588516; active = well fitted curve in the direction sought with a large enough effect in the signal ratio, with a control signal flat, not every such curve was filed as active; the % refers to the signal ratio; note: % is set by controls: 0 for no effect and ±100 for the full control effect)
How it was run: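 Cells were plated and incubated 5 h, compounds added in titration, then R1881 (10 nM final) as agonist. After 16 h at 37 C, CCF4 substrate was loaded for 2 h at room temperature and fluorescence measured.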

[17] = target: Glucocorticoid receptor (Homo sapiens) (UniProt P04150); assay: qHTS assay for small molecule antagonists of glucocorticoid receptor signaling (AID 588533; active = well fitted inhibition curve with a large enough effect in the signal ratio, with a control signal flat, not every such curve was filed as active; the % refers to the signal ratio; note: % is set by controls: 0 for no effect and ±100 for the full control effect)
How it was run: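 Antagonist-mode qHTS: compound titrations added to GRE-bla HeLa cells, then dexamethasone 2 nM final; 18 h, 37 C. CCF4 FRET fluorescence normalized to dexamethasone and DMSO; IC50 from Hill fit.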

[18] = qHTS assay for small molecule antagonists of peroxisome proliferator-activated receptor delta signaling (AID 588535; active = well fitted inhibition curve with a large enough effect in the signal ratio, with a control signal flat, not every such curve was filed as active; the % refers to the signal ratio;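 for max response: cells co-treated with a PPAR-delta agonist as stimulator during compound exposure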); conditions: HEK293T PPARd-UAS-bla, beta-lactamase FRET ratio, 18 h; 460 nm channel
How it was run: (§2)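 Beta-lactamase reporter read-out (405 nm excitation, 460/530 nm emission) after CCF4 loading for 2 hrs at RT. HEK293T PPAR-delta-UAS-bla cells, 2% charcoal/dextran FBS, compounds for 18 hrs at 37 C. Hill fit gave IC50 and efficacy.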

[19] = target: Peroxisome proliferator-activated receptor delta (Homo sapiens) (UniProt Q03181); assay: as above
Sequence of Peroxisome proliferator-activated receptor delta (Homo sapiens) (Q03181 whole entry, looked up): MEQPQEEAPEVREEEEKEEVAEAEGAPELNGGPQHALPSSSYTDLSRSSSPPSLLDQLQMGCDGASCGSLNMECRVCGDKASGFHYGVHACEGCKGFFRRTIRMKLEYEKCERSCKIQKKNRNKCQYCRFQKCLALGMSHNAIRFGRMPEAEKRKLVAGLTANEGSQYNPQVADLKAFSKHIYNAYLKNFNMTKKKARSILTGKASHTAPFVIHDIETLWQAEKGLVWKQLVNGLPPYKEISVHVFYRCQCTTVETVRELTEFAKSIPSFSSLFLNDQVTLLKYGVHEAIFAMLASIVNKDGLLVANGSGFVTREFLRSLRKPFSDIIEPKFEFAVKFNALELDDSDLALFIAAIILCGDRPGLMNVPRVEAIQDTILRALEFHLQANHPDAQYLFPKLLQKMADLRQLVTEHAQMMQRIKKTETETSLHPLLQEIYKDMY
How it was run: as §2

[20] = qHTS assay for small molecule agonists of retinoid X receptor alpha signaling (AID 588544; calls by dose curve;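 for activation: 0% = DMSO basal wells and 100% = reference agonist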); conditions: HEK293T RXRa-UAS-bla, beta-lactamase reporter, 18 h; 530 nm emission
[21] = target: Retinoic acid receptor RXR-alpha (Homo sapiens) (UniProt P19793); assay: as above
[22] = qHTS assay for small molecule activators of the nuclear factor-kappa B (NF-kB) signaling pathway (AID 651749; active = well fitted activation curve with a large enough effect in the signal ratio; the % refers to the signal ratio; note: series mostly up to about 77 µM; % of control where 0% means no effect); conditions: NF-kB-bla ME-180 cells, beta-lactamase FRET ratio, 16 h; activation: stronger effect = higher value
How it was run: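 NF-kB-bla ME-180 cells, 2,000/well; 23 nL compound or DMSO pinned; 16 hr, 37C/5% CO2; beta-lactamase FRET read-out.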

[23] = target: Peroxisome proliferator-activated receptor alpha (Homo sapiens) (UniProt Q07869); assay: qHTS assay for small molecule agonists of the peroxisome proliferator-activated receptor alpha (PPARalpha) signaling pathway (AID 651778); conditions: PathHunter PPARalpha complementation, chemiluminescence, 6 h; max response: stronger effect = higher value; note: % of control where 0% means no effect
Sequence of Peroxisome proliferator-activated receptor alpha (Homo sapiens) (Q07869 whole entry, looked up, the tested form may be a part): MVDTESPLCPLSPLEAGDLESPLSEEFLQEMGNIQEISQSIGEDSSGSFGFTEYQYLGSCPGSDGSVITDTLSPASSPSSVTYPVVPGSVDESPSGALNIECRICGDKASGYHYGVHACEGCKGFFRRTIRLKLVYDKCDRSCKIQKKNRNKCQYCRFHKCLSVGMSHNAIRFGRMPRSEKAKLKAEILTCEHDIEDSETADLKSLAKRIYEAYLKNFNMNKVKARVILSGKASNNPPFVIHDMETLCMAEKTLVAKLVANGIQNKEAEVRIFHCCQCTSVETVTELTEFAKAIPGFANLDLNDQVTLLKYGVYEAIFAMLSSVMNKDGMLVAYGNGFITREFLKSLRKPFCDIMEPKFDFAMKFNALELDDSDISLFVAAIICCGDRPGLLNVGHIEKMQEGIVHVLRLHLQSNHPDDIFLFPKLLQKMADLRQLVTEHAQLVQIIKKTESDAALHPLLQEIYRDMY
How it was run: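 Enzyme-fragment complementation assay in which ligand-bound PPARalpha translocates and forms an active enzyme that generates chemiluminescence. Cells were plated overnight, exposed to compound for 6 hr at 37 C, and then given detection reagent for 60 min at room temperature.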

CC(C)=C[C@@H]1[C@@H](C(=O)OCN2C(=O)C3=C(CCCC3)C2=O)C1(C)C
active: Potency [8] 54.5 µM
inactive: activation [1] 0.858% | activation [2] 11.7% | Potency [3] | Potency [4] | max response [6] 18% | activity change % (negative = inhibition) [7] 7.01% | activation [9] 11.9% | activation [10] -1.3% | Potency [11] | max response [12] -22.2% | max response [13] -11.5% | Potency [14] | max response [15] 4.94%
-15.3%: max response [5]

CCOC(=O)COc1cc(-c2nn(C)c(OC(F)F)c2Cl)c(F)cc1Cl
16.9%: max response [5]
active: Potency [8] 17.2 µM | Potency [10] 44.7 µM
inactive: Potency [16] | Potency [17] | Potency [19] | Potency [3] | Potency [21] | max response [6] -15.1% | activation [9] -1.21% | activation [22] 1.18% | max response [23] -0.355% | Potency [11] | max response [12] 13.2% | max response [13] -5.44% | Potency [14] | max response [15] 0.553%
3.77%: max response [20]
58.4%: max response [18]
